Mtb betalactam – beta-lactam sensitization of Mtb H37Rv; M. tuberculosis H37Rv growth with meropenem, percent inhibition; inhibition, % at 25 µM; 0.27% of 330,000 active;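 note: growth measured after seven days incubation then overnight dye step; 0% = bacteria only wells and 100% = bacteria with antibiotic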
MazEF act – increases E. coli MazEF RNase cleavage of RNA; FAM/BHQ RNA-DNA oligo cleavage fluorescence, 5 h; P0AE70; 0.32% of 350,000 active; activation, % at 20 µM; in the data active = activation above about 50%
Target sequence (P0AE70 whole entry, looked up): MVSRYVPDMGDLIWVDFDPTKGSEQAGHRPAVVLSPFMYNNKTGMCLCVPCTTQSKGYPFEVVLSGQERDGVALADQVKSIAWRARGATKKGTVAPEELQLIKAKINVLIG
TcdB inh – inhibitors of Clostridioides difficile toxin B glycohydrolase; P18177; TcdB glycohydrolase enzymatic assay, plate reader; inhibition, % at 9.99 µM; 0.24% of 350,000 active; in the data active = inhibition above about 10%
RecA splice inh – Mtb RecA intein splicing inhibition; P9WHJ3; cell-free RecA intein splicing, fluorescence; inhibition, % (test concentration not listed); 0.75% of 290,000 active; in the data active = inhibition above about 30%; inconclusive = no clear call, values can overlap the other calls;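 note: 0% = vehicle wells and 100% = reference inhibitor control wells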
UGM FP inh – inhibitors of M. tuberculosis UDP-galactopyranose mutase | P9WIQ1 | inhibition, % at 10 µM | 0.06% of 320,000 active | purified UGM, fluorescence polarization probe displacement; in the data active = inhibition above about 10%, passing the limit was not always enough; inconclusive = no clear call, values can overlap the other calls
Target sequence (P9WIQ1 whole entry, looked up): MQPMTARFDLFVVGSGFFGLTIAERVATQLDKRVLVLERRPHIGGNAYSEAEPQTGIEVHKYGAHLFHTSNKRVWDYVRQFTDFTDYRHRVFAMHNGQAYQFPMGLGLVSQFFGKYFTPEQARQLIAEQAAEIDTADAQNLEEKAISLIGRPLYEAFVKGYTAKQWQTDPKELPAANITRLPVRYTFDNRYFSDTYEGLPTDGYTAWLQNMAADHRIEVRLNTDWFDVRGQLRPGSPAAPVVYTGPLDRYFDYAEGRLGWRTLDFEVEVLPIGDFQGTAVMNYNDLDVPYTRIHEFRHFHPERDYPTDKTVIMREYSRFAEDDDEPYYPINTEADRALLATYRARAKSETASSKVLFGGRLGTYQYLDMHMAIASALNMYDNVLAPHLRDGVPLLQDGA
Rv3671c protease – Rv3671c (M. tuberculosis) protease inhibition; P9WHR9; inhibition, % at 5.96 µM; 0.048% of 320,000 active; in the data active = inhibition above about 38%;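 note: extracellular domain of Rv3671c used as enzyme; 0% = enzyme with DMSO and 100% = no enzyme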
GFP chromophore – counter-screen GFP chromophore formation inhibition | shares compounds with RecA splice inh | cell-free GFP chromophore formation, fluorescence | EC50, µM | 83% of 2,100 active
Numbers without * were called inactive; i = inactive; ? = inconclusive; / = not tested or not shown. Rows were chosen to be rich in hits. Some 0.97% of all compounds tested hit in one or more screens of this group. Unless noted, the rule behind the calls is not given here.

SMILES	Mtb betalactam	MazEF act	TcdB inh	RecA splice inh	UGM FP inh	Rv3671c protease	GFP chromophore
O=C(c1ccc(F)cc1)N1CC(=O)N2[C@@H](CO)[C@H](c3ccc(C#CC4CCCCC4)cc3)[C@@H]2C1	/	/	-0.1	/	/	/	/
O=C(NCC1(c2ccccc2)CCCC1)C1(c2ccccc2)CCCC1	31.8	-1.9	/	30.1*	-2.3	-3.5	>38
CC1(C)Nc2ccc(O)cc2-c2c1ssc2=S	41.6	0.1	/	92.9*	0.8	-0.1	2.42*
C[C@@H]1CN([C@H](C)CO)C(=O)c2cc(C3=CCCC3)cnc2O[C@@H]1CN(C)Cc1ccc(F)cc1	/	/	-12.1	/	/	/	/
O=C1Nc2ccccc2SC1=Cc1ccccc1	/	-24.7	1.2	/	/	/	/
COc1ccc2c3c([nH]c2c1)[C@@H](CO)N(Cc1ccncc1)CC31CCN(C(=O)c2cccnc2)CC1	/	/	-0.3	/	/	/	/
CCCC(=O)OCCNc1cc(Sc2nccn2C)c2nonc2c1[N+](=O)[O-]	100.5	5.6	/	90.2*	-3.1	-1.2	3.88*
COc1ccc(N/C=C2\CCc3ccccc3C2=O)cc1	82.3	-25.6	0.0	70.7*	1.4	-14.5	19.4*
N#CC1(C#N)CC(C=O)=C(N)C1(C#N)CC(=O)C12CC3CC(CC(C3)C1)C2 (configuration not stated)	-5.9	8.1	-1.4	41.1*	1.1	-15.0	19.2*
COC(=O)CN1C(c2ccc(Cl)cc2)=Nc2ccc(Cl)cc2C1c1ccccc1 (configuration not stated)	94.2	-4.1	/	31.7*	-0.9	-13.9	>38
O=C1C=C(Nc2ccccc2O)c2ccccc2C1=O	97.6	-40.9	-5.7	95.5*	3.5	-112.1	>38
CC1(C)CC(=O)C(C2(O)C(=O)NC(=O)NC2=O)=C(O)C1	8.0	11.3	/	95.5*	2.1	-131.0	2.52*
C[C@H]1CN([C@@H](C)CO)C(=O)c2cc(C#CC3(O)CCCC3)cnc2O[C@@H]1CN(C)Cc1cccnc1	/	/	-0.5	/	/	/	/
CCOC(=O)C1=C(NC(=S)NC(=O)c2ccccc2)c2ccccc2CC1(C)CC (configuration not stated)	12.4	0.2	/	7.0	1.2	-1.9	/
O=C(c1c[nH]c(C(=O)C(Cl)(Cl)Cl)c1)c1ccccc1Cl	-4.0	3.4	/	31.9*	-2.7	-2.2	25*
O=C(c1c[nH]c(C(=O)C(Cl)(Cl)Cl)c1)c1c(F)cccc1F	-1.9	5.1	0.6	14.3	3.4	-12.3	/
C#CC(=O)N(c1cc(OC)ccc1OC)C(C(=O)NC1CCCC1)c1cccs1 (configuration not stated)	13.1	1.3	/	31.3*	-0.4	5.5	2.94*
COc1cc(C=C2C(=O)c3ccccc3C2=O)ccc1O	-1.5	2.0	1.2	46.0*	3.6	-2.8	>38
O=C1/C(=C/Nc2ccc3c(c2)OCO3)CCc2ccccc21	91.5	-46.2	/	49.0*	-0.8	-5.4	3.24*
Cc1ccc(C2=NNC(=O)C(c3ccc(Cl)cc3)C2)cc1 (configuration not stated)	3.9	7.4	/	1.4	-1.2	2.0	/
CCN(C[C@@H]1[C@@H](c2ccccc2)[C@H](CO)N1CC1CC1)C(=O)c1cccc(F)c1	/	/	0.8	/	/	/	/
COc1cccc(CNC(=O)C[C@@H]2CC[C@H](NC(=O)C3CC3)[C@@H](CO)O2)c1	/	/	0.6	/	/	/	/
CCOc1cc(C(c2c(C)[nH][nH]c2=O)c2c(C)[nH][nH]c2=O)cc(Br)c1OC	9.8	5.2	-0.5	93.0*	0.0	-2.5	0.49*
COc1cc(NC(C)CCCN)c2ncccc2c1 (configuration not stated)	98.1	26.2	-1.2	90.2*	3.8	-33.7	13.2*
O=S(=O)(Nc1ccc(-n2cnnn2)cc1)c1ccc(F)c(F)c1F	-0.6	1.9	2.0	30.1*	0.7	-4.7	>38
SMILES	Mtb betalactam	MazEF act	TcdB inh	RecA splice inh	UGM FP inh	Rv3671c protease	GFP chromophore
CC(=O)C1=C(c2ccc(Br)cc2)C(=O)c2ccccc2C1=O	97.8	1.5	/	58.2*	2.4	-23.4	3.14*
Cc1ccccc1OCC(=O)Nc1ccccc1N1CCCCC1	/	-8.8	/	31.8*	1.2	-5.3	>38
C=CCOc1ccccc1CN(C(=O)CCl)c1ccc2c(c1)OCO2	95.7	-2.6	-0.6	80.6*	0.1	-1.7	8.27*
Cc1[nH]n(-c2ccccc2)c(=O)c1/C=N/NC(=O)c1ccc(O)cc1O	3.4	-2.3	1.4	40.8*	2.2	15.4	2.81*
COc1ccc(OC)c(-c2[nH]nc3c2C(c2ccco2)C(C#N)=C(N)O3)c1 (configuration not stated)	7.9	-0.6	/	70.1*	-0.5	-3.2	26.3*
Cc1ccc2c(c1)C1C=CCC1C(C(=O)O)N2 (configuration not stated)	5.8	/	/	6.3	0.6	9.6	/
CN1CCN(Cc2cc(=O)oc3ccc(Cl)cc23)CC1	2.5	3.2	/	48.0*	-1.0	-4.3	>38
CCN(CC)CCn1c(SCC(=O)Nc2ccc(F)cc2)nc2c(sc3ccccc32)c1=O	3.3	/	/	1.9	1.5	-5.9	/
CCCNC(=O)N[C@H]1CC[C@@H](CCn2cc(C3CCCCC3)nn2)O[C@H]1CO	/	/	-1.1	/	/	/	/
O=C(c1cccc(F)c1)N1CC2(C1)[C@H](c1ccccc1)[C@H](CO)N2C(=O)C1CCOCC1	/	/	-1.0	/	/	/	/
COc1ccc(NC(=O)Nc2cccc3c2O[C@@H](CN(C)Cc2ccncc2)[C@@H](C)CN([C@@H](C)CO)C3=O)cc1	/	/	-1.0	/	/	/	/
O=C(NCc1ccccc1)[C@@]1(CCS(=O)(=O)c2ccccc2)N=C(c2ccc(OCCCO)cc2)O[C@H]1c1ccccc1	/	/	0.8	/	/	/	/
CCN(c1ccccc1)c1cc2ccccc2c(=O)[nH]1	3.2	8.5	1.3	65.4*	-2.6	-38.5	31.4*
C[C@H]1CN([C@@H](C)CO)C(=O)c2cc(NC(=O)CCCN(C)C)ccc2O[C@H]1CN(C)C	/	/	0.2	/	/	/	/
CCCNC(=O)Nc1ccc2c(c1)C(=O)N(C)C[C@@H](OC)[C@H](C)CN(C(=O)c1ccccc1F)[C@H](C)CO2	/	/	0.0	/	/	/	/
CCCCN1C(=O)/C(=C/C=C2\Oc3ccccc3N2CC)SC1=S	/	i	0.0	-0.6	/	/	/
CC(C)Cn1c(/C=N/Nc2nc3ccccc3[nH]2)nc2ccccc21	/	-3.9	2.0	2.1	/	/	/
CC(=O)n1cc(N(C(=O)CCl)c2ccccc2)c2ccccc21	99.7	-3.3	1.4	85.5*	-3.5	-0.8	4.41*
COc1ccc(/C=C(\C#N)C(=O)OCC(=O)Nc2c(C)cccc2C)cc1	4.3	1.7	-1.8	-5.2	3.0	-10.4	/
CCN(CC)S(=O)(=O)c1ccc(N2CCN(S(=O)(=O)c3ccccc3C#N)CC2)nc1	-0.6	-5.4	/	31.7*	/	3.1	>38
COC(=O)CS(=O)(=O)c1nnc([C@H](Cc2ccccc2)NC(=O)OC(C)(C)C)o1	-7.4	4.5	/	68.7*	0.0	2.1	14.5*
CCCSc1cc(NCCOC(C)=O)c([N+](=O)[O-])c2nonc12	25.7	4.5	/	7.7	-0.5	-1.4	/
